Consider 14 compounds from PubChem BioAssay AID1345085 (National Center for Advancing Translational Sciences (NCATS), 2018).

Results filed as inconclusive are left out. Active and inactive are the calls of the source. The call rests on the fitted dose curve; in most records, active means well fitted cell-killing curve with a large enough effect; inconclusive means small, poorly fitted or top-dose-only effect, or effect the other way; inactive means no such curve, though single readings can be large or run the other way.
On the % scale 0 is the no-effect control and ±100 the full control effect; potency means the concentration at half of the fitted maximal effect.

This test deals with HeLa. The test is described as follows: Confirmatory qHTS for gynecologic anti-cancer compounds from libraries of approved drugs and bioactive compounds. Further: nearly all actives have a fitted effect of over 55% in size. The settings on record: gynecologic cancer cell panel viability, ATPlite luminescence, 48 h; series mostly up to 57.6 µM; activity change, negative = viability loss: at the top concentration. In outline: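 Cells (1,000/well) were plated, left 16 h at 37 C/5% CO2, then given compound at 11 concentrations (1:3) from 57.5 uM to 0.977 nM for 48 h. ATPlite luminescence after 15 min at room temperature gave IC50 values.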
In the case of `Cc1ccc(C(=O)N(CCCN)C(c2oc3cc(Cl)ccc3c(=O)c2Cc2ccccc2)C(C)C)cc1` (centres undefined), the Potency was 0.0137 µM (active).

On to `COc1ccc(-c2nc3ccc(C4=NNC(=O)CC4C)cc3[nH]2)cc1` (centres undefined), for which the Potency is 19.3 µM (active).

For `CCC1C(=O)N(C)c2cnc(Nc3ccc(C(=O)NC4CCC(N5CCN(CC6CC6)CC5)CC4)cc3OC)nc2N1C(C)C` (centres undefined), the Potency was 0.0385 µM (active).

In the case of `COc1cc2c(cc1-c1c(C)noc1C)ncc1[nH]c(=O)n(C(C)c3ccccn3)c12` (centres undefined), the Potency is 0.544 µM (active).

On to `CC(=O)c1cnc2ccc(-c3cc(Cl)c(O)c(Cl)c3)nc2c1NC1CCC(CN(C)C)CC1` (centres undefined), for which the Potency was 0.0993 µM (active).

Take `CC(C)n1nc(-c2cc3cc(O)ccc3[nH]2)c2c(N)ncnc21`: the Potency is 5.44 µM (active).

In the case of `COc1cc(N2CCC(N3CCN(C)CC3)CC2)ccc1Nc1ncnc(Nc2ccccc2S(=O)(=O)C(C)C)n1`, the Potency is 8.63 µM (active).

Take `Cc1ccc(C(=O)N(CCCN)C(c2nc3cc(Cl)ccc3c(=O)n2Cc2ccccc2)C(C)C)cc1` (centres undefined): the Potency was 0.0172 µM (active).

`Cc1cc(C(C)Nc2ccccc2C(=O)O)c2nc(N3CCOCC3)cc(=O)n2c1` (centres undefined): the Potency is 17.2 µM (active).

Regarding `CC(C)C[C@H](NC(=O)[C@H](Cc1ccccc1)NC(=O)c1cnccn1)B(O)O`, the Potency was 6.11 µM (active).

For the compound `OCc1ccc(-c2ccc(-c3ccc(CO)s3)o2)s1`, the “activity change, negative = viability loss” value is 0.688% [at 19.5 µM] (inactive).

In the case of `CCCCc1oc2ccccc2c1C(=O)c1cc(I)c(OCCN(CC)CC)c(I)c1`, the Potency is 50.1 µM (active).

On to `O=C(/C=C/c1cccc(S(=O)(=O)Nc2ccccc2)c1)NO`, for which the Potency was 5.3 µM (active).

`CN(NC(=O)CC(=O)NN(C)C(=S)c1ccccc1)C(=S)c1ccccc1`: the Potency was 0.122 µM (active).
